PubChem BioAssay
The source made the active and inactive calls.

How the values were obtained:
[1] = system: Human papillomavirus type 1a protein E7 (residues 44-93); assay: small molecules binding HPV E7 44-93 – biochemical, small-molecule microarray, residues 44-93, 635 nm fluorescence, primary screen (AID 1108); conditions: fluorescence 635 nm, higher = more signal;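 further: E7 fragment applied at 1 µg/mL in TBST for 1 h at 4 C; score combines spot fluorescence with its signal to noise ratio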
[2] = hepatitis C replication reporter changes, two-sided – Huh7 cells, luciferase reporter, HCV replication inhibitor project, primary screen (AID 1109); conditions: Huh7 HCV replicon luciferase reporter, 48 h; higher = more signal;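 further: huh7 hepatoma cells harbouring a luciferase neomycin HCV replicon reporter; luciferase luminescence as measure of HCV replicon replication; test concentration not given here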
[3] = molecular target: Left-right determination factor 2 (Homo sapiens) (UniProt O00292); assay: small molecules binding LEFTY2 protein – biochemical, small-molecule microarray, 635 nm fluorescence scan, primary screen (AID 1110); conditions: higher = more signal
Sequence of Left-right determination factor 2 (Homo sapiens) (O00292 whole entry, looked up): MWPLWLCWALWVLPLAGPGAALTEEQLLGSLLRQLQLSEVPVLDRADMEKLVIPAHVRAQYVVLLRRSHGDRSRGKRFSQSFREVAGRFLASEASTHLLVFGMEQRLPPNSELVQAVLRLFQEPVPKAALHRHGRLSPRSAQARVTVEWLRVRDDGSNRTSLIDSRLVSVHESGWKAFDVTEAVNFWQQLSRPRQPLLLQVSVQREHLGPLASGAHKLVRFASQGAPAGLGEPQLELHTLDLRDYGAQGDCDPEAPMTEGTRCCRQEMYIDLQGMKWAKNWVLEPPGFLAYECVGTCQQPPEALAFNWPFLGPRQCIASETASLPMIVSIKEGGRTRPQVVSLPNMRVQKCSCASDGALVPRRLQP

[4] = molecular target: Calmodulin-1 (Homo sapiens) (UniProt P0DP23); assay: small molecules binding calmodulin-1 with EGTA – biochemical, small-molecule microarray, Cy5-labelled CALM1, profiling panel (AID 1111); conditions: Cy5-CALM1 binding fluorescence, higher = more signal;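 further: labelled calmodulin applied in Tris saline Tween buffer holding calcium plus EGTA and DTT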
[5] = molecular target: Calmodulin-1 (Homo sapiens) (UniProt P0DP23); assay: small molecules binding Ca-loaded calmodulin-1 – biochemical, small-molecule microarray, Cy5-labelled CALM1, plus calcium, artefact control for SMM control-protein annotation, profiling panel (AID 1112); conditions: Cy5-CALM1 binding fluorescence, higher = more signal;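 further: score merges spot fluorescence with signal to noise from triplicate slides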
[6] = probe aWnt5a binding to arrayed compounds – biochemical, biotinylated probe, 635/667 nm fluorescence, primary screen (AID 1113); conditions: small-molecule microarray, higher = more signal;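 further: score merges 667 nm fluorescence intensity with signal-to-noise per printed feature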
[7] = probe aShh binding to arrayed compounds – biochemical, biotinylated probe, 635/667 nm fluorescence, primary screen (AID 1114); conditions: small-molecule microarray, higher = more signal;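 further: probe is biotin-labelled aShh protein from a stem cell growth factor screen; measures binding of labelled protein to compounds printed on the slide; score merges feature fluorescence at 667 nm with signal-to-noise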
[8] = probe aNog binding to arrayed compounds – biochemical, biotinylated probe, 635/667 nm fluorescence, primary screen (AID 1115); conditions: small-molecule microarray, higher = more signal;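 further: probe is biotinylated aNog protein used at 0.15 µg/mL for 1 h at 4 C; z-score combines 667 nm fluorescence of each spot with its signal to noise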
[9] = molecular target: Torsin-1A-interacting protein 1 (Homo sapiens) (UniProt Q5JTV8); assay: compound microarray binding of lysate hLAP1 – cell lysate, small-molecule microarray, COS7 lysate, 635/667 nm fluorescence, primary screen (AID 1116); conditions: 635 nm fluorescence, higher = more signal
Sequence of Torsin-1A-interacting protein 1 (Homo sapiens) (Q5JTV8 whole entry, looked up): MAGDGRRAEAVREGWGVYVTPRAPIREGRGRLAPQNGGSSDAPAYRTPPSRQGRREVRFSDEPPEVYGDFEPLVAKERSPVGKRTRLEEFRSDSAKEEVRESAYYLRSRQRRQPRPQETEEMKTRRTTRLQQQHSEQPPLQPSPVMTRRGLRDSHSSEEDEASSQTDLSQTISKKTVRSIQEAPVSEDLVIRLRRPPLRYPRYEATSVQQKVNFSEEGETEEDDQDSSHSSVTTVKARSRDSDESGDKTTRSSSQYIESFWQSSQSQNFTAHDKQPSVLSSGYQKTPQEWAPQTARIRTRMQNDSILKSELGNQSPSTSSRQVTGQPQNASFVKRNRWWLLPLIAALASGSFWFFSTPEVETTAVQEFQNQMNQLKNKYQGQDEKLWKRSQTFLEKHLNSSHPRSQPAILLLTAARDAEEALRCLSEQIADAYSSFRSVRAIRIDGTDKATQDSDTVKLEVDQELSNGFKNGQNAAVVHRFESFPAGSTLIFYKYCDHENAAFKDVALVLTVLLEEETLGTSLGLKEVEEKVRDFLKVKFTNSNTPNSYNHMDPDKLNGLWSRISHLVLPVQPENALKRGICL

[10] = molecular target: Alpha-bungarotoxin (Bungarus multicinctus) (UniProt P60615); assay: compounds binding labelled alpha-BTX control protein – biochemical, small-molecule microarray, Alexa647 label, 635/667 nm fluorescence, artefact control for SMM control protein annotation, profiling panel (AID 1117); conditions: alpha-BTX-A647 binding fluorescence, higher = more signal
Sequence of Alpha-bungarotoxin (Bungarus multicinctus) (P60615 whole entry, looked up): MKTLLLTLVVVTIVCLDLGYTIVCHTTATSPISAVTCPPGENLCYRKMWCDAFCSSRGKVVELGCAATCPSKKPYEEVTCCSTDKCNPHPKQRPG

Albumin (Bos taurus) = Albumin (Bos taurus) (UniProt P02769); assay: compounds binding labelled BSA control protein – biochemical, small-molecule microarray, Alexa647 label, 635/667 nm fluorescence, artefact control for SMM control protein annotation, profiling panel (AID 1118); conditions: BSA-A647 binding, fluorescence 635 nm, higher = more signal;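 further: score merges 667 nm emission intensity and signal-to-noise per printed compound spot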
Sequence of Albumin (Bos taurus) (P02769 whole entry, looked up): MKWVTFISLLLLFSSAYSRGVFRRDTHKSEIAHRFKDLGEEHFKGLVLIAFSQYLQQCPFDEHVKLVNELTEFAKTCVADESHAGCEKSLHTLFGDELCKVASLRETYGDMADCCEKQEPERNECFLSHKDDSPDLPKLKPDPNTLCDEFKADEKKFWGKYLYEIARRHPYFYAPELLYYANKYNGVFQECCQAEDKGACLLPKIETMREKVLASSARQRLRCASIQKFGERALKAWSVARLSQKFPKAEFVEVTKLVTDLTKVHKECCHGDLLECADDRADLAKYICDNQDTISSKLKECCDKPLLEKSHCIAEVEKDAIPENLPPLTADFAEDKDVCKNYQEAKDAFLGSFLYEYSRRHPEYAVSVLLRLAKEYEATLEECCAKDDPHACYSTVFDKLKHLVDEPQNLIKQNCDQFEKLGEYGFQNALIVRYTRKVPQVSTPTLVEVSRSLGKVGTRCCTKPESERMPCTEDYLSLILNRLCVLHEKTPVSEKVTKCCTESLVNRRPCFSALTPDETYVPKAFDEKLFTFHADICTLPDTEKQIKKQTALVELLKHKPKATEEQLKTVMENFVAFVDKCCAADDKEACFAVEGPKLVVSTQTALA

[11] = probe aXIP binding to arrayed compounds – biochemical, NeuroSMM set, 635/667 nm fluorescence, primary screen (AID 1119); conditions: small-molecule microarray, higher = more signal, called active from +8 up or from −8 down;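 further: probe is the protein aXip251-270 applied at 1 µg/mL to compound-printed slides; binding of probe to printed compounds measured as 667 nm fluorescence plus signal to noise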
[12] = probe aNOTCH3 binding on compound microarray – biochemical, small-molecule microarray, 635/667 nm fluorescence, primary screen (AID 1120); conditions: higher = more signal;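 further: probe is a biotin-tagged antibody raised against NOTCH3 rather than NOTCH3 protein; score merges spot fluorescence near 667 nm with spot signal to noise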
[13] = probe aNOTCH2 binding on compound microarray – biochemical, small-molecule microarray, 635/667 nm fluorescence, primary screen (AID 1121); conditions: higher = more signal;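 further: score merges feature fluorescence read at 667 nm with its signal to noise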
[14] = molecular target: Carbonic anhydrase 2 (Homo sapiens) (UniProt P00918); assay: compounds binding carbonic anhydrase 2 – biochemical, small-molecule microarray, Alexa647-labelled CAII, profiling panel (AID 1122); conditions: CAII-A647 binding fluorescence, higher = more signal
[15] = COS7 lysate on small-molecule microarray, probe aHis, 635 nm (AID 1123); conditions: COS7 cell lysate, fluorescence, higher = more signal;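 further: z-score combines 667nm fluorescence intensity with signal-to-noise per printed compound spot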
[16] = probe aLAP1 signal on lysate-treated microarray – cell lysate, small-molecule microarray, COS7 lysate, primary screen (AID 1124); conditions: probe aLAP1, fluorescence, higher = more signal;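 further: lysate comes from COS7 cells expressing LAP1 and is applied at 0.3 µg/mL; score merges spot fluorescence near 667 nm with signal-to-noise over triplicate slides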
Sam68 (KHDRBS1) = assay: compounds binding KHDRBS1 protein – biochemical, small-molecule microarray, 635 nm fluorescence, primary screen (AID 1125); conditions: higher = more signal;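 further: score merges 667 nm channel intensity with signal to noise over triplicate slides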
[17] = system: Chordin-like protein 2 (CHRDL2); assay: compounds binding chordin-like 2 – biochemical, small-molecule microarray, 635 nm fluorescence, primary screen (AID 1126); conditions: fluorescence 635 nm, higher = more signal;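 further: printed compound slides probed with Chrdl2 protein at 4 µg/mL for 1 h at 4 C; score merges 667 nm emission intensity with signal to noise over three replicate slides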
[18] = molecular target: Concanavalin-A (Canavalia ensiformis) (UniProt P02866); assay: compounds binding concanavalin A lectin – biochemical, small-molecule microarray, Alexa647 label, 635 nm, artefact control for SMM control protein annotation, primary screen (AID 1127); conditions: ConA-A647 binding fluorescence, higher = more signal;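 further: z combines 667 nm emission intensity with signal-to-noise across three replicate slides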
Sequence of Concanavalin-A (Canavalia ensiformis) (P02866 whole entry, looked up): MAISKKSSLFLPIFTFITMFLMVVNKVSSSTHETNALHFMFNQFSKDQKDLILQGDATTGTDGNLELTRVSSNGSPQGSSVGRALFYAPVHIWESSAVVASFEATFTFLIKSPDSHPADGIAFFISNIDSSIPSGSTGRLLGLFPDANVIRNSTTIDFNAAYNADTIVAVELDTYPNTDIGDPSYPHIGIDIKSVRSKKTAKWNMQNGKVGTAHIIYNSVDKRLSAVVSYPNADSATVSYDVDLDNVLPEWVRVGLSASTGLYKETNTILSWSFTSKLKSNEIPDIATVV

Structure (SMILES) | composite z-score [1] | z-score [2] | composite z-score [3] | composite z-score [4] | composite z-score [5] | composite z-score [6] | composite z-score [7] | composite z-score [8] | composite z-score [9] | composite z-score [10] | composite z-score (Albumin (Bos taurus)) | composite Z-score [11] | composite z-score [12] | composite z-score [13] | composite z-score [14] | composite z-score [15] | composite z-score [16] | composite z-score (Sam68 (KHDRBS1)) | composite z-score [17] | composite z-score [18]
CC(C)[C@@H](OCc1ccccc1)[C@H](C)C=NO[C@H](C)c1cn([C@@H]2COC[C@H]2O)nn1 | 1.27 | -1.16 | 0.542 | -0.219 | -0.407 | -0.0832 | -0.206 | -0.198 | 0.296 | 0.586 | 0.378 | -0.0641 (inactive) | 0.307 | -0.156 | -0.133 | 0.811 | 0.388 | 1.3 | 0.0507 | 0.584
COc1ccc(O[C@H]2C=C[C@@H](c3ccccc3)O[C@@H]2CON=C(C)CCN2CCCc3nc(C)c(C)cc32)cc1 | 1.09 | -2.04 | 0.597 | 0.284 | -0.425 | -0.0869 | -0.0769 | -0.158 | 0.358 | 0.651 | 0.118 | 0.528 (inactive) | 0.0225 | -0.048 | 0.437 | 0.896 | 0.271 | 1.05 | 0.369 | 0.946
CC(C)CON=C1C[C@@H](O)[C@@H](O)[C@@H]2[C@@H]3C(=O)N(c4ccc(F)cc4F)C(=O)[C@@H]3CC[C@@H]12 | 0.463 | -0.049 | 0.339 | 0.0012 | -0.541 | -0.0368 | -0.279 | -0.0563 | 0.142 | 0.421 | 0.238 | -0.0578 (inactive) | -0.095 | -0.0896 | 0.0617 | -0.146 | 0.135 | 0.693 | 0.243 | 0.72
CO[C@H]1COC(=O)[C@H](C)COC(=O)[C@H](C)NC(=O)CC=C[C@H]1C | 0.429 | -0.935 | 0.945 | -0.891 | -1.85 | -0.154 | 0.0121 | -0.41 | 0.143 | -0.369 | -0.642 | 1.19 (inactive) | -0.131 | -0.0051 | 0.0006 | -0.429 | 0.352 | 1.04 | 1.44 | -0.581
CCOC(=O)[C@H](Cc1ccccc1)NC(=O)CCC1CC(OC(=O)NCCc2ccc(F)cc2)CC2(CCCC(COC(=O)NCCOc3ccccc3)O2)O1 (stereo not given in full) | 1.4 | -1.05 | 0.701 | 0.483 | -0.296 | -0.0721 | -0.0709 | -0.28 | 0.306 | 0.472 | 0.595 | -0.275 (inactive) | 0.0833 | -0.0189 | 0.0403 | 0.585 | 0.283 | 1.29 | 0.508 | 0.909
C[C@@H]1CC[C@H]2C(=O)O[C@@H](CN=[N+]=[N-])CN2[C@H]1c1ccc(Br)cc1 | 1.23 | -4.98 | 0.672 | 0.169 | -0.425 | -0.262 | -0.32 | -0.571 | 0.0942 | 0.601 | 0.677 | -0.283 (inactive) | -0.0343 | -0.0287 | 0.236 | 1.02 | 0.373 | 1.12 | 0.526 | 1.07
CCN1C(=O)[C@H]2[C@H]3[C@H](O)[C@H](O)CC(=NOC[C@@H](O)[C@H]4O[C@@H]5OC(C)(C)O[C@@H]5[C@H]4O)[C@@H]3CC[C@H]2C1=O | -0.629 | -0.299 | 0.484 | -0.154 | -0.324 | -0.096 | -0.0289 | -0.0733 | -0.209 | 0.0203 | 0.0226 | -0.485 (inactive) | -0.299 | -0.0662 | 0.343 | 0.324 | -0.203 | -0.0334 | -0.736 | -0.406
CC(=O)OC[C@H]1O[C@H](CCON=C(C)C)C=C[C@@H]1OC(C)=O | -0.306 | -0.684 | 0.304 | -0.42 | -0.268 | -0.152 | -0.0769 | -0.324 | 0.3 | 0.501 | 0.123 | -0.0706 (inactive) | -0.0362 | -0.0651 | -0.177 | -0.308 | -0.0375 | -0.406 | 0.445 | 0.186
CC(CCC(=O)OC[C@H]1O[C@H](C#Cc2ccccc2)C=C[C@@H]1Oc1ccc(C)cc1)=NO[C@@H](C)c1cc(-c2c(C)cc(C)cc2C)no1 | -0.612 | -0.824 | -0.547 | -0.413 | -0.262 | -0.232 | 0.0121 | -0.118 | 0.328 | 0.326 | 0.363 | -0.61 (inactive) | -0.272 | -0.14 | -0.0955 | 0.0007 | 0.173 | -0.42 | -0.872 | -0.214
COc1ccc(COC(=O)NN=C2C[C@@H](O)[C@@H](O)[C@@H]3[C@@H]4C(=O)N(Cc5ccccc5)C(=O)[C@@H]4CC[C@@H]23)cc1 | 0.183 | 0.605 | 0.379 | -0.234 | -0.515 | -0.128 | 0.0278 | -0.216 | 0.0762 | -0.125 | -0.0233 | -0.185 (inactive) | -0.0362 | -0.182 | -0.359 | 0.275 | -0.23 | 0.389 | 0.172 | 0.0738
CC(CCN1CCc2nc(-c3ccccc3)c(-c3ccccc3)cc2C1)=NO[C@H](C)c1cn([C@H](CO)Cc2ccccc2)nn1 | -0.93 | -2.3 | 0.332 | 0.0521 | 0.509 | -0.0242 | -0.16 | -0.0309 | 0.34 | 1.2 | 0.901 | -0.248 (inactive) | -0.155 | -0.161 | 0.367 | 0.585 | 0.0245 | -0.29 | 0.26 | 0.158
